# From ChEMBL document CHEMBL3433997, “St. Jude Leishmania screening dataset” (2016)
# Molecular target: Solute carrier family 2, facilitated glucose transporter member 1 (Homo sapiens) (UniProt P11166)
# Test: ST_JUDE_LEISH: Cytotoxicity at 2uM final concentration against transgenic Leishmania Mexicana promastigotes LmGLUT1 that are glucose transport deficient and complemented with the human glucose transporter GLUT1. Activity is measured by DNA content using SYBR green in vitro
# Type: functional
# Chain of Solute carrier family 2, facilitated glucose transporter member 1 (Homo sapiens) (P11166 whole entry): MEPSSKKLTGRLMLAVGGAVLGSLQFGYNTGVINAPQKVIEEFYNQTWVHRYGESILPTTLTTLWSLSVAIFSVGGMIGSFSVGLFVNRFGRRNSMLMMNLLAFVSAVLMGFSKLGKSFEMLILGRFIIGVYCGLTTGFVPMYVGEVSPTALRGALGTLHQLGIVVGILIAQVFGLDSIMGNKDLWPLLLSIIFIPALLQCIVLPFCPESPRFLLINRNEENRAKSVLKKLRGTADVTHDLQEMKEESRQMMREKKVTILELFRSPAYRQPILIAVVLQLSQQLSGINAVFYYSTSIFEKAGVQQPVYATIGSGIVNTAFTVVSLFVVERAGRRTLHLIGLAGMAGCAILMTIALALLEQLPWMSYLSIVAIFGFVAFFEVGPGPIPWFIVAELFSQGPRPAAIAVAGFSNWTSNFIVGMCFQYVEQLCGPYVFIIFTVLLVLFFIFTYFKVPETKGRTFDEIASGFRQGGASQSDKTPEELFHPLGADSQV
row,Compound,inhibition
1,Cc1cccc2nc(-c3cccc(-c4ccc(NC(=O)c5cnccc5C(F)(F)F)cc4)c3)[nH]c12,1.18%
2,CC1CN(Cc2ccc(-c3ccc(-c4nc5cc(F)ccc5[nH]4)s3)cc2)CC(C)O1 (stereo not given),5.96%
3,O=S(=O)(Nc1cccc(CCN2CCC(N3CCCCC3)CC2)c1)c1ccc(Oc2ccccc2)cc1,4.33%
4,O=C(NC1CCN(CCCOc2ccnc3cc(Cl)ccc23)C1)c1ccc(Br)cc1 (stereo not given),9.74%
5,NC(=O)c1sc(-n2cnc3ccc(OCC4CCNCC4)cc32)cc1OCc1ccccc1C(F)(F)F,0.4%
6,N#CCc1ccc(Nc2nccc(Nc3ccc(Oc4ccccc4)cc3)n2)cc1,13.8%
7,O=C(Nc1ccc(C(F)(F)F)cc1)c1cccc(S(=O)(=O)NC2CCN(Cc3ccccc3)C2)c1 (stereo not given),4.37%
8,CCCCCN1CCCN(Cc2cccc(NC(=O)c3ccc(-c4ccccc4)cc3)c2)CC1,-0.68%
9,CCC1(CC)C(=O)N=C(N2CCCCC2)N(C)C1=O,19%
10,O=C(Nc1cc(F)cc(F)c1)N1CCOC(CCN2CCC3(CCc4ccccc43)CC2)(c2ccc(Cl)c(Cl)c2)C1 (stereo not given),3.28%
11,NCc1ccc(CNCc2ccc(-c3ccc(-c4nc5cc(F)ccc5[nH]4)cc3)cc2)cc1,10.3%
12,N#Cc1cncc(-c2nc3c(N4CCC(N5CCCC5)CC4)cccc3n2CCNCc2ccccc2)c1,0.91%
13,CO/N=C(\C)c1ccc2c(c1)CCN(CCC1CCC(NC(=O)/C=C/c3ccc(F)cc3)CC1)CC2 (stereo not given),6.29%
14,O=C(CSc1nc(-c2ccccc2Cl)ns1)Nc1cccc(Cl)c1,1.59%
15,N#Cc1ccc2c(c1)CCN(CCC1CCC(NC(=O)/C=C/c3cccc4cc[nH]c34)CC1)CC2 (stereo not given),8.95%
16,CN1CCN(c2cc(-c3cccnc3)nc(-c3ccncc3)n2)CC1,5.56%
17,CCCC(=O)Nc1ccc(OCCN(Cc2ccccc2OC(F)(F)F)c2ccc(C(F)(F)F)c(C#N)c2)cc1,3.46%
18,CC(C)NCc1ccc(-c2cccc(-c3nc4ccccc4[nH]3)c2)cc1,13.3%
19,CCCCCCCCCn1c(NCc2cc(Cl)ccc2O)nc2ccccc21,2.6%
20,Cc1cc(NCCc2ccccc2)nc(NC(=N)Nc2cccc(Cl)c2)n1,-0.54%
21,CS(=O)(=O)c1ccc(-c2nc(NCC3CCCCC3)cc(C(F)(F)F)n2)cc1,-0.02%
22,Cc1cc(NCCC(=O)Nc2ccccc2)nc(NCCc2cccnc2)n1,0.51%
23,CCCCCCOc1ccc(C(=O)NCCCC2CCN(CCCCCNC(=O)C=Cc3ccc(Cl)c(Cl)c3)CC2)cc1,2.75%
24,O=C1COc2ccc3ccccc3c21,-2.29%
25,Cc1cccc2nc(-c3ccc(-c4ccc(NC(=O)Nc5ccc(F)c(F)c5F)cc4)s3)[nH]c12,1.26%
